Luciferase inh: qHTS Assay for Inhibitors of Firefly Luciferase; Luciferin 4-monooxygenase (Photinus pyralis), P08659; purified firefly luciferase, luminescence, 8 min; Potency, µM (series often up to 57.1 µM), actives largely listed as inhibitors; 2.2% of 72,000 active; AID 411, 2009; also: nearly all actives have a fitted effect of over 40% in size
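Firefly luciferase (PKLight detection mix) with 10 uM ATP in pH 7.2 imidazole buffer (KCl, MgCl2, Tween 20, BSA). Compounds tested across a concentration series (qHTS). Luminescence read after 8 min at ambient temperature.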
ALOX15 inhib: qHTS Assay for Inhibitors of 15-hLO (15-human lipoxygenase); Polyunsaturated fatty acid lipoxygenase ALOX15 (Homo sapiens), P16050; Potency, µM (titrated, usually from 57.1 µM), usual class: inhibitors; purified 15hLO-1, xylenol orange hydroperoxide absorbance; 1.4% of 74,000 active; AID 887, 2007; also: nearly all actives have a fitted effect of over 55% in size
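40 nM 15hLO-1 + cpd, 15 min RT; start w/ 50 uM AA (final), 6 min RT; stop/detect w/ 200 uM XO + 300 uM Fe(II) in 50 mM H2SO4, 30 min; A573/A405. Buffer 25 mM Hepes pH 7.5, 0.01% Triton X-100. No-enzyme wells as negative control.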
ERK AVP inh: qHTS Assay for Inhibitors of the ERK Signaling Pathway using a Homogeneous Screening Assay. HEK293-V1b, vasopressin-stimulated pERK AlphaScreen. 0.99% of 72,000 active. Potency, µM (doses to about 57.5 µM), usual class: inhibitors; also: nearly all actives have a fitted effect of over 55% in size
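qHTS, compounds titrated on V1b-expressing HEK293 cells. Preincubation 30 min at 37C, vasopressin 25 nM for 5 min, lysis 10 min, bead incubation 5 hr at room temperature.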
Tau filament bind: qHTS Assay for Tau Filament Binding | Microtubule-associated protein tau (Homo sapiens), P10636 | recombinant tau filaments, thioflavin S fluorescence, 15 h; filaments grown with octadecylsulfate alongside compound | Potency, µM (top dose mostly 57.1 µM) | 2% of 71,000 active | AID 596, 2007;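 also: actives lower thioflavin S fluorescence by blocking filaments or displacing dye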
Target sequence (P10636 whole entry, looked up): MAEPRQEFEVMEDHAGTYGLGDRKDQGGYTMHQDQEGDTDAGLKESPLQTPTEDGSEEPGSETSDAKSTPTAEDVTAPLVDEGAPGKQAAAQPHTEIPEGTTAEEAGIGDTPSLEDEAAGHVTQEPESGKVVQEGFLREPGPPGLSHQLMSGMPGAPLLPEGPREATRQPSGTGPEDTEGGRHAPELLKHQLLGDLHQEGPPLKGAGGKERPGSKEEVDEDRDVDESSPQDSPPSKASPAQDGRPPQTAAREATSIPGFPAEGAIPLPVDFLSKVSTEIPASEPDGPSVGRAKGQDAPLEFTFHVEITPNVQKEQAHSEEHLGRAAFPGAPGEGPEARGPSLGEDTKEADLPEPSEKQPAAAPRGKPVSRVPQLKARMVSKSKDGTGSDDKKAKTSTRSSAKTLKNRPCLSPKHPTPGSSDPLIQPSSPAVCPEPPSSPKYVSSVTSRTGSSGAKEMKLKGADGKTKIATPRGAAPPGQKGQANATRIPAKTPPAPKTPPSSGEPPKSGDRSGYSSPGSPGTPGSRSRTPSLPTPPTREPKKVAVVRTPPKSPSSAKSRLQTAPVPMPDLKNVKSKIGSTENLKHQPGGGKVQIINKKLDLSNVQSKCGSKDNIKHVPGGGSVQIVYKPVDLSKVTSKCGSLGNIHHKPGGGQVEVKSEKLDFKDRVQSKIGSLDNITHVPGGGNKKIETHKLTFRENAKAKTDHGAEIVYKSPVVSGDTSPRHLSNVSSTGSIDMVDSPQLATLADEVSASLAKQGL
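His-tagged recombinant human tau (exons 2, 3 and 10 included), 1 uM, was induced to fibrillize by 30 uM sodium octadecylsulfate with compound present. After 15 h at 37 C, thioflavine S fluorescence (ex 450, em 510 nm) was read.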
PK Bst: Pyruvate Kinase | 1.2% of 51,000 active | purified pyruvate kinase, luminescence ATP production; ribose 5-phosphate activator present at AC10 | Potency, µM; in the data active = potency below about 11 µM; inconclusive = mostly about 12 µM to 25 µM;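 the screen sought inhibitors and activators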
Pol III holo inh: qHTS Assay for Inhibitors of DNA Polymerase III Holoenzyme System; reconstituted DNA polymerase III holoenzyme replication, biochemical; Potency, µM (titrated, usually from 57.1 µM); 0.25% of 71,000 active; AID 603, 2007
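Reconstituted *E. coli* holoenzyme (0.35 nM Pol III, 1 nM beta, 154 nM SSB, 2 nM primase) was preincubated with compound for 15 min at RT. Synthesis on 1.4 nM ssM13Gori ran 35 min, then was stopped with PicoGreen/EDTA and read as dsDNA fluorescence.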
Hits are given with their value; - = inactive; ? = inconclusive; . = not tested or not shown; ! = not active in a repeat; [ ] = dose if it differs, or a comment. This is a sample that favours compounds with a hit; in the whole collection about 6% have one here. Unless noted, calls follow the shape of the dose curve; as a rule, active = well fitted curve in the direction sought with a large enough effect; inconclusive = small, poorly fitted or top-dose-only effect, or another doubt; inactive = no such curve, though single readings can be large; an effect the other way counts as inactive or inconclusive.

SMILES | Luciferase inh | ALOX15 inhib | ERK AVP inh | Tau filament bind | PK Bst | Pol III holo inh
NC[C@@H]1O[C@@H](O[C@H]2[C@@H](O)[C@H](O[C@@H]3[C@H](O)[C@H](N)C[C@H](N)[C@H]3O[C@@H]3O[C@@H](CO)[C@H](O)[C@H](O)[C@@H]3N)O[C@H]2CO)[C@H](N)[C@H](O)[C@@H]1O | - | - | - | - | . | -
CCCN1C[C@@H](CSC)C[C@H]2c3cccc4[nH]cc(c34)C[C@@H]21 | - | - | - | - | . | -
CC(=O)OC[C@H]1O[C@@H](O/N=C(\C)CCN2CCCc3nc(C)c(C)cc32)[C@H](OC(C)=O)[C@@H](OC(C)=O)[C@H]1OC(C)=O | -[11.4 µM] | -[11.4 µM] | -[11.5 µM] | . | . | .
CN(C)CCOc1nc(-c2ccccc2)nc2c1oc1ccccc12 | - | - | - | - | 11 | 25µM
[N-]=[N+]=N[C@@H]1[C@H](O)[C@H](CO)O[C@@H]1n1cnc2c(N)ncnc21 | -[11.4 µM] | -[11.4 µM] | -[11.5 µM] | -[11.4 µM] | . | -[11.4 µM]
CC(=O)NC(CCC(=O)O)C(=O)O (configuration not stated) | . | - | - | . | . | .
CCOCCCn1c(=N)c(C(=O)NCc2ccc3c(c2)OCO3)cc2c(=O)n3ccccc3nc21 | - | - | ? | 5µM | - | -
CC(=O)C1=C(C)NC(SCC(=O)c2ccc(C)cc2)=C(C#N)C1c1ccco1 (configuration not stated) | - | 12.6µM | - | - | . | -
CCN1CCCC1CNC(=O)c1ccc(-n2c(=O)c(=O)[nH]c3ccccc32)cc1 (configuration not stated) | . | - | . | . | . | .
COc1ccc(O)c(-c2cc(-c3cccs3)[nH]n2)c1 | 16µM | 25µM | - | - | ? | -
Cc1c(N=Cc2nc3ccccc3n2C)c(=O)n(-c2ccccc2)n1C | 4µM | - | - | - | . | -
COc1ccccc1-c1cncnc1NCCNC(C)=O | -[2.29 µM] | 10µM | - | - | . | -
Cc1nc(Nc2ccccc2)[nH]c(=O)c1CCC(C)C | - | ? | - | - | - | -
O=C(OCC(=O)N1CCN(C(=O)c2ccco2)CC1)c1cc(-c2ccc(F)cc2)nc2ccccc12 | ? | - | - | - | 2.11 | -
COc1ccccc1-c1ccc(NC2CCCCC2)nn1 | 13µM | - | - | - | . | -
O=C(/C=C/Nc1ccc(F)cc1)c1ccco1 | 3.2µM | - | - | - | 3.7 | -
Cc1ccc2c(c1)N(CC(=O)NCCN1CCOCC1)C(=O)CO2 | - | - | . | - | . | -
Cc1cc(C(=O)CSc2nc3ccc(Cl)cc3[nH]2)c(C)n1C | - | 25µM | - | - | . | -
CC#CCOC(=O)C1=CCCN(C)C1 | - | - | - | - | . | -
Cn1c(=O)c(-c2cc(F)cc(F)c2)nc2cnc(N3CCOCC3)nc21 | -[11.4 µM] | - | - | - | . | -
Cc1c(C)n(CC(O)CN2CCCCCC2)c2ccccc12 (configuration not stated) | - | ? | - | 12.6µM | . | -
COc1ccc(O)c(C(=O)CC(=O)c2ccccc2)c1 | 20µM | - | - | ? | . | -
O=C(CSc1nnc(COc2ccccc2Cl)o1)NC(=O)NC1CCCC1 | - | - | 20µM | - | - | -
COc1ccc(NC(=O)c2cc(-c3cc(C)ccc3O)n[nH]2)cc1Cl | - | - | - | . | ? | -
Oc1ccccc1C(Sc1nc2ccccc2s1)Sc1nc2ccccc2s1 | -[11.4 µM] | ? | -[11.5 µM] | -[11.4 µM] | . | -[11.4 µM]
SMILES | Luciferase inh | ALOX15 inhib | ERK AVP inh | Tau filament bind | PK Bst | Pol III holo inh
CCOc1ccc(-c2nc(-c3ccc(OC)cc3)no2)cc1OCC | - | - | - | - | - | -
CC/C=C\CC[C@H](O)C1=CCCCC1=O | -[11.4 µM] | -[11.4 µM] | -[11.5 µM] | . | . | .
CCC(=O)Nc1nc2ccc(NC(C)=O)cc2s1 | - | - | - | - | - | -
CC(=Nc1ccc(O)cc1)c1sc2ccccc2c1O | 7.94µM | - | ? | - | ? | -
Cc1ccccc1Cn1cc(NC(=O)c2cc3nc(-c4ccco4)cc(C(F)(F)F)n3n2)cn1 | ? | ? | - | 3.16µM | - | -
CCCN(CCC)C(=O)SCC | . | - | - | - | . | -
Nc1c(N2CCCC2)cc(Cl)c2nonc12 | - | - | - | 20µM | - | -
COC(=O)[C@H](CCSC)NC(=O)C/C=C\[C@@H](C)[C@@H](CO)OC | -[11.4 µM] | -[11.4 µM] | -[11.5 µM] | . | . | .
O=C1NC(c2ccccn2)Nc2sc3c(c21)CCC3 (configuration not stated) | - | - | - | - | . | -
COc1ccc(N2CCN(C(=O)c3ccc(C)c(Cl)c3)CC2)cc1 | - | - | - | ? | 6.38 | -
COCCn1c(C)cc(C(=O)CSc2nc3ccccc3c(=O)[nH]2)c1C | - | ? | - | - | - | -
COc1ccc2nc(NC(=O)c3cccc(OCc4c(C)noc4C)c3)sc2c1 | 12.6µM | ? | - | - | 6.05 | -
COc1ccc2nc(NC(=O)c3ccoc3C)sc2c1 | 3.16µM | - | - | - | - | -
CC(C)(C)c1onc(OCP(=O)(O)O)c1C[C@@H](N)C(=O)O | - | - | - | - | . | -
C[C@H](Br)C(=O)Nc1ccc(C(=O)O)c(O)c1 | -[11.4 µM] | -[11.4 µM] | -[11.5 µM] | -[11.4 µM] | . | -[11.4 µM]
COC(=O)N1[C@H](C)C=C[C@]1(Cc1ccccc1)C(=O)NCc1ccc(N(C)C)cc1 | . | 20µM | - | - | . | -
Nc1c(N2CCOCC2)cc(Cl)c2nonc12 | - | - | - | ? | ? | -
CC(=O)c1c(OC(=O)c2ccco2)c2ccccc2n1C | - | 25.1µM | - | - | . | -
Cc1ccc(NC(=O)Nc2ccc3c(c2)N(C)C(=O)CS3)nc1 | - | - | - | - | . | -
CCc1cc(C(=O)Cc2nc3ccccc3[nH]2)c(O)cc1O | 10µM | - | - | - | - | -
Cc1sc(NC(=O)c2ccc(Cl)s2)c(C(N)=O)c1C | 10µM | - | ? | - | . | -
Cc1cc(C(=O)OCC(=O)N2CCN(c3ccccc3)CC2)c2ccccc2n1 | - | - | ? | 12.6µM | - | -
O=C=Nc1ccc(Cc2ccc(N=C=O)cc2)cc1 | . | - | - | - | . | -
CC(CN(C)C)CN1c2ccccc2Sc2ccccc21 (configuration not stated) | . | - | - | . | . | .
O=c1c(-c2cc(F)cc(F)c2)nc2cncnc2n1-c1ccccc1 | -[11.4 µM] | - | ? | - | . | -
SMILES | Luciferase inh | ALOX15 inhib | ERK AVP inh | Tau filament bind | PK Bst | Pol III holo inh
O=C(O)c1cc(O)c2c(c1)C(=O)c1cccc(O)c1C2=O | - | 13µM! | - | - | - | -
N#C/C(=C\c1c[nH]c2ccccc12)C(=O)c1ccc(O)c(O)c1 | - | 0.251µM | ? | - | . | -
CC(=O)O[C@H]1CC[C@@]2(C)[C@@H](CC[C@@]3(C)[C@H]2C(=O)C=C2[C@H]4C[C@](C)(C(=O)OCCN5CCCCC5)CC[C@]4(C)CC[C@@]23C)C1(C)C | -[11.4 µM] | . | . | - | . | -
CNC(=O)[C@H]1O[C@H](n2cnc3c(NCc4cccc(I)c4)nc(Cl)nc32)[C@@H](O)[C@@H]1O | - | - | 15.8µM | - | . | -
O=C(NCCCn1ccnc1)c1cn(-c2ccccc2)nc1-c1ccccc1 | 13µM | - | ? | - | . | -
Cc1ccc(NC(=O)Nc2ccc(F)cc2)nc1 | - | - | - | - | 4.71 | -
Cc1nn(-c2nc3ccccc3s2)c(C)c1Oc1ccccc1O | ? | 16µM | ? | - | . | -

Compound activity deposited in PubChem by National Center for Advancing Translational Sciences (NCATS).
